Bioassay records as filed in PubChem.
This is a sample that favours compounds with a hit; in the whole collection about 19% have one here.
HT1080NT lethal = kills 2HG-producing HT-1080-NT fibrosarcoma cells; HT-1080-NT fibrosarcoma viability, CellTiter-Glo ATP luminescence, 48 h; 360,000 compounds, 1.6% hits; Potency, µM (series often up to 46.1 µM), for the others: at the top dose activity, negative = less viability, hits mostly cytotoxic; AID 686970;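 note: NT is the 2HG producing partner of a matched IDH1 knockdown line; potency is the fitted concentration of half-maximal effect; 0% = DMSO-treated cells and -100% = media-only wells without cells; nearly all actives have a fitted effect of over 55% in size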
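A 48-hour cytotoxicity screen used HT-1080-NT cells plated 2 hours before compound delivery. ATP-based CellTiter-Glo luminescence measured viability, normalized to DMSO and no-cell controls.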
TDP1 cell noCPT = qHTS for Inhibitors of human tyrosyl-DNA phosphodiesterase 1 (TDP1): qHTS in cells in absence of CPT. Potency, µM (top dose mostly 46.2 µM), for inactives: at the top dose activity change, negative = growth inhibition, actives largely listed as inhibitors. 420,000 compounds, 15% hits. DT40 Tdp1-/- hTDP1 cells, no CPT, ATP luminescence, 48 h. AID 686978, 2013; note: potency is the fitted concentration of half-maximal effect; nearly all actives have a fitted effect of over 55% in size
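Cells were dispensed at 400 per well, compounds added by pin tool, plates incubated ≥48 hr at 37 °C, then CellTiter-Glo added for 30 min at room temperature before luminescence reading. Line: DT40 Tdp1-/- complemented with hTDP1; camptothecin omitted.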
HT1080 IDH1KD tx = HT-1080 IDH1 knockdown cell toxicity (counter line); HT-1080 IDH1 knockdown viability, ATP luminescence, 48 h; Potency, µM (titrated, usually from 46.1 µM), inactives show at the top dose activity, negative = toxicity, hits mostly cytotoxic; 360,000 compounds, 2% hits;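 note: potency is the fitted concentration of half-maximal effect; 0% = DMSO wells and -100% = cell-free medium wells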
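HT-1080-IDH1KD cells (IDH1 knocked down), 750/well in RPMI with 5% FBS, treated with compound 48 h at 37 degrees C. Viability by CellTiter-Glo luminescence, normalised to DMSO and no-cell wells; concentration-response curves classed.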
IL-1B inflam inh = inhibitors of inflammasome signaling (IL-1 beta secretion); THP-1 LPS/ATP IL-1B secretion, AlphaLISA, 16 h; active compounds read low; activity change, % at 57.5 µM; 360,000 compounds, 4.7% hits; AID 743279; in the data active = activity change below about -50%; inconclusive = mostly about -30% to -49%
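THP-1 cells pretreated 1 hr with compounds (up to 57.5 uM final), then stimulated with LPS (250 ng/mL final) plus ATP (1.25 mM final); secreted IL-1B measured by AlphaLISA after 16 hr, decreased signal indicating inhibition.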
TDP1 cell CPT = DT40-hTDP1 cell growth loss with CPT. chicken DT40 Tdp1-/-;hTDP1 cells + 20 nM CPT, ATP luminescence, 48 h. 420,000 compounds, 12% hits. AID 686979. Potency, µM (series often up to 46.2 µM), inactives show at the top dose activity change, negative = growth inhibition, most hits filed as inhibitors; note: potency is the fitted concentration of half-maximal effect; nearly all actives have a fitted effect of over 55% in size
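Chicken DT40 Tdp1-/- cells stably complemented with human TDP1 were seeded at 400 cells/well in medium containing 20 nM camptothecin, exposed to pin-transferred compounds, and grown at 37 °C for at least 48 hr. Viability was read as ATP luminescence.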
* = called active by the depositor; i = inactive; ? = inconclusive; nt = not tested or not shown; ! = a repeat was not active. Unless noted, calls come from the whole dose curve; as a rule, active = well fitted curve in the direction sought with a large enough effect; inconclusive = small, poorly fitted or top-dose-only effect, or another doubt; inactive = no such curve, though single readings can be large; an effect the other way counts as inactive or inconclusive. Unless noted, % is set by controls: 0 for no effect and ±100 for the full control effect.

SMILES | HT1080NT lethal | TDP1 cell noCPT | HT1080 IDH1KD tx | IL-1B inflam inh | TDP1 cell CPT
COc1ccc([C@H]2C[C@H](O)[C@@H](n3cc(-c4ccc(F)cc4)nn3)CN2C(=O)C2CCCCC2)cc1 | -2% | -2% | -1% | -8 | 7%
Cc1ccc(C)c(NC(=O)NCc2ccccn2)c1 | 15% | 9% | 13% | -13 | -1%
CC(C)Cn1c(CN2CCN(c3cccc(Cl)c3)CC2)nc2c1c(=O)[nH]c(=O)n2C | nt | 21µM* | nt | nt | 18µM*
CCOC(=O)C1CCCN(C(=O)c2ccc3c(c2)C(C)(C)CCC3(C)C)CC1 (centres undefined) | ? | 6.5µM* | ? | 30 | 8.2µM*
COc1ccc([N+](=O)[O-])cc1NC(=O)C(C)N(C)Cc1cccc(OC)c1OC (centres undefined) | 4% | 16µM* | -1% | 2 | 21µM*
CCN(CCCNC(=O)CN1N=C(c2ccccc2)CCC1=O)c1cccc(C)c1 | nt | -19% | nt | nt | -13%
CC(=O)Nc1ccc(S(=O)(=O)NC2=C(N3CCN(Cc4ccccc4)CC3)C(=O)c3ccccc3C2=O)cc1 | ? | ? | ? | -10 | 10µM*
O=C(NCC(c1cccnc1)N1CCN(Cc2ccccc2)CC1)C(=O)Nc1cccc(Cl)c1 (centres undefined) | nt | 13µM* | nt | nt | 15µM*
C#C[C@]1(OC(C)=O)CC[C@H]2[C@@H]3CCC4=C[C@@H](OC(C)=O)CC[C@@H]4[C@H]3CC[C@@]21C | nt | 15µM*! | nt | nt | ?
COc1ccc(C2C(C#N)=C(N)Oc3cc(N)ccc32)cc1 (centres undefined) | 2% | -4% | 2% | -3 | 2%
O=C(O)CCn1cc(/C=C2\NC(=S)N(c3ccccc3)C2=O)c(-c2ccc(Br)cc2)n1 | 3% | 7% | 4% | 4 | -1%
COc1cc(NC(=O)c2cccs2)c(OC)cc1NC(=O)Nc1ccc(F)cc1 | 6% | 23µM* | ? | -15 | ?
CCN(CC)S(=O)(=O)c1cccc(C(=O)N/N=C/c2cc(OC)c(O)c(OC)c2)c1 | 2% | ? | 2% | 5 | -29%
Brc1ccc(-c2nn3c(-c4ccco4)nnc3s2)o1 | 4% | -21% | -3% | ? | -25%
COc1ccccc1CCNS(=O)(=O)CCNC(=O)c1ccc2c(c1)OCO2 | -11% | ? | -11% | 3 | ?
Nc1c(C(=O)Nc2ccc(Cl)c(C(F)(F)F)c2)sc2nc(-c3ccncc3)ccc12 | nt | 10µM* | nt | nt | ?
CC(=O)c1ccc(N2CCN(C(=O)c3cn(Cc4ccccc4)nc3-c3cccnc3)CC2)c(F)c1 | -10% | 23µM* | ? | -4 | ?
O=C(COCc1cc(-c2ccc3c(c2)OCO3)on1)N1CCN(c2ccccc2)CC1 | -28% | ? | -29% | ? | ?
CCOc1ccc(N2CC(C(=O)Nc3nnc(C4CCCCC4)s3)CC2=O)cc1 (centres undefined) | 16% | ? | 13% | 19 | ?
COC(=O)c1c(NC(=O)COc2ccc(C)cc2Br)sc2c1CCCC2 | nt | ? | nt | nt | -17%
COc1ccc(CCNC(=O)CSCc2ccc(Cl)cc2)cc1OC | 2% | ? | 10% | -7 | ?
COc1ccccc1/C=C/C(=O)NCC(=O)N/N=C/c1ccccc1 | 0% | 6% | 4% | 70 | 3%
COC(=O)c1cccc(/C=N/NC(N)=S)c1O | ? | 0.26µM* | 8% | -26 | 0.18µM*
CC(=O)Nc1ccc(O)c(-c2nc3ccccc3s2)c1 | -2% | ? | -20% | -13 | -9%
COc1ccc(CCNc2ncnc3c2[nH]c2cc(OC)c(OC)cc23)cc1OC | ? | 6.5µM* | ? | nt | 4.6µM*
SMILES | HT1080NT lethal | TDP1 cell noCPT | HT1080 IDH1KD tx | IL-1B inflam inh | TDP1 cell CPT
Cn1c(=O)[nH]c(=O)c2c1nc(CN1CCN(c3ccccc3F)CC1)n2Cc1ccc(F)cc1 | nt | -27% | nt | nt | -25%
Cc1ccc(-c2nnn(CC(=O)N(Cc3cccs3)C(C(=O)NC3CCCC3)c3ccco3)n2)o1 (centres undefined) | 3% | -24% | 4% | -3 | -30%
CC(C)Oc1ccc(S(=O)(=O)N2CCOCC2)cc1NC(=O)Cc1c(F)cccc1Cl | 8% | ? | -3% | 1 | ?
Cc1ccc(C)c(N(C(=O)c2csnn2)C(C(=O)NC2CCCC2)c2ccncc2)c1 (centres undefined) | -9% | -7% | -7% | 3 | 1%
Cc1ccc(CN2CCN(Cc3ccccc3C(F)(F)F)CC2)cc1 | 0% | ? | -3% | -4 | ?
Cc1cc(-c2nnc3n2CCCCC3)c(C)n1-c1ccccc1 | 2% | 16µM* | 1% | ? | ?
COc1ccc(OC)c(NC(=O)Cn2cc(C(=O)c3ccco3)c3ccccc32)c1 | -10% | 16µM* | 0% | -21 | ?
CCOC(=O)c1c(CN(C)C)n(-c2ccc(C)cc2)c2cc(Br)c(O)cc12 | -9% | ? | -19% | -63* | ?
CCc1ccc(NC(=O)C(=O)NCC2CCCN2S(=O)(=O)c2cccs2)cc1 (centres undefined) | -2% | 15µM* | -9% | -14 | 18µM*
CCOC(=O)N1CCC(NC(=O)c2cc(C(=O)Nc3ccc(F)cc3F)ccc2CO)CC1 | ? | -24% | 4% | 3 | -25%
Cc1ccc(C)c2[nH]c(=O)c(CCNC(=O)c3cc4ccccc4o3)cc12 | 7% | 21µM* | 10% | ? | 18µM*
Cc1ccc(NC(=S)NCC23C=CC(O2)C2C(=O)N(c4ccc(C)cc4)C(=O)C23)cc1 (centres undefined) | 0% | ? | 7% | 5 | 18µM*
Cc1cccc(NC(=O)CSc2nncn2N)c1C | 3% | -3% | -2% | 18 | 8%
CC(C)(C)OC(=O)[C@H](Cc1ccccc1)NC(=O)c1ncn2c1c(=O)[nH]c1ccc(Br)cc12 | 12% | 3.3µM* | 7% | 6 | 4.6µM*
CCS(=O)(=O)N1Cc2ccccc2CC1C(=O)N(C)Cc1ccc(OC)c(F)c1 (centres undefined) | 1% | ? | -1% | 10 | -29%
CCC1=Nc2cc(C(=O)NC3CCC(C)CC3)ccc2Sc2ccc(C)cc21 (centres undefined) | nt | 0.65µM* | nt | nt | 1.3µM*
COc1ccc(CCN=C(N)C(C)c2ccccc2)cc1OC (centres undefined) | 7% | ? | 3% | -29 | -17%
C/C(=N\NC(=O)CCCC(=O)O)c1c(-c2ccccc2)c2cc(Cl)ccc2[nH]c1=O | -22% | -10% | 11% | 5 | -2%
